The results in this text go back to PubChem BioAssay (EPA / NIEHS).

The nature of assay [1]: ATG_CRE_CIS: Attagene CIS-FACTORIAL HepG2 Assay for human cAMP Responsive Element (CRE) binding protein 3 (AID 2282926). Conditions: HepG2 CRE cis-reporter, Attagene multiplexed mRNA; actives raise or lower the signal. An outline of the steps:
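Cells carrying cis-regulated reporter constructs respond through their own endogenous factors. After 24 h treatment, RNA is reverse-transcribed, amplified, labelled and sized by capillary electrophoresis; up- and down-regulation are both scored against vehicle.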

The target of assay [2] is CCAAT/enhancer-binding protein beta (Homo sapiens) (UniProt P17676). Kind of assay: ATG_C_EBP_CIS: Attagene CIS-FACTORIAL HepG2 Assay for human CCAAT/Enhancer Binding Protein (C/EBP) beta (AID 2282927). Conditions: HepG2 Attagene cis-factorial transcription factor reporter; actives raise or lower the signal. The method in brief: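 RT-PCR/capillary electrophoresis fluorescence of reporter mRNA, 24 h post-dose, in HepG2 cells carrying transfected cis-promoter reporter units. Bidirectional curve fitting against DMSO baseline captures gain or loss of signal.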

Assay [3] can be described thus: ATG_CMV_CIS: Attagene CIS-FACTORIAL HepG2 Assay for human CMV (Internal Marker) (AID 2282928).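 Note: endpoint acts as a background internal control marker rather than a target.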 The conditions noted are these: HepG2 CMV promoter reporter, transcription factor profiling; actives raise or lower the signal. An outline of the steps: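 Readout: fluorescent reporter cDNA fragments separated by capillary electrophoresis after RT-PCR and HpaI cut. Cells: HepG2 carrying transfected cis-promoter reporter constructs, dosed 24 h. Endpoint serves as background internal-marker control, fit bidirectionally versus DMSO.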

Assay [4] is described as follows: ATG_DR4_LXR_CIS: Attagene CIS-FACTORIAL HepG2 Assay for human Liver X Receptor (LXR), DR4 submotif (AID 2282929). The conditions noted are these: HepG2 Attagene DR4 cis-reporter, mRNA transcription; actives raise or lower the signal. The method in brief:
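HepG2 cells were transiently transfected with multiple cis-regulated reporter units and dosed for 24 hours. The DR4 reporter mRNA was quantified by RT-PCR, 6-FAM labelling and capillary electrophoresis. Bidirectional fits used DMSO as baseline.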

Assay [5] concerns the target Aryl hydrocarbon receptor (Homo sapiens) (UniProt P35869). The assay is described as follows: ATG_Ahr_CIS: Attagene CIS-FACTORIAL HepG2 Assay for human Aryl Hydrocarbon Receptor (Ahr) (AID 2282930). Conditions: HepG2 AhR cis-factorial reporter transcription; actives raise or lower the signal. An outline of the steps: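 HepG2 cells transiently transfected with cis-element-driven multiplexed reporter transcription units; endogenous transcription factor activity measured as reporter mRNA 24 h after dosing. RT-PCR, 6-FAM labelling, HpaI digestion, capillary electrophoresis; bidirectional fitting versus DMSO baseline.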

Assay [6] in a line: ATG_AP_1_CIS: Attagene CIS-FACTORIAL HepG2 Assay for human Activator Protein 1 (AP-1) (AID 2282931). The conditions noted are these: HepG2 Attagene cis-factorial AP-1 reporter mRNA; actives raise or lower the signal. An outline of the steps:
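HepG2 cells transiently transfected with cis-element-driven reporter transcription units, dosed for 24 hours. Reporter mRNA measured by RT-PCR, 6-FAM labelling, HpaI digestion and capillary electrophoresis. Bidirectional fitting against DMSO baseline.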

Assay [7] can be described thus: ATG_AP_2_CIS: Attagene CIS-FACTORIAL HepG2 Assay for human Activator Protein 2 (AP-2) (AID 2282932). The conditions noted are these: HepG2 AP-2 cis-reporter, Attagene transcription factor profiling; actives raise or lower the signal. The method in brief:
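Cells (HepG2) transfected with promoter-driven reporter constructs, treated 24 h. Total RNA reverse-transcribed, reporter cDNA PCR-amplified, FAM-labelled by primer extension, digested, resolved by capillary electrophoresis. Activity fitted both directions versus DMSO.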

Assay [8] is described as follows: ATG_BRE_CIS: Attagene CIS-FACTORIAL HepG2 Assay for human Bone Morphogenetic Protein (BMP) Response Element (BRE) (AID 2282933). The conditions noted are these: HepG2 BMP response element reporter, Attagene transcription factor profiling; actives raise or lower the signal. An outline of the steps:
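A HepG2 multiplex reporter system measured inducible reporter mRNA 24 h post-dosing. Detection: RT-PCR, 6-FAM primer extension, HpaI digestion, capillary electrophoresis. Activity fitted bidirectionally relative to DMSO.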

Assay [9] addresses Retinoic acid receptor alpha (Homo sapiens) (UniProt P10276). Kind of assay: ATG_DR5_RAR_CIS: Attagene CIS-FACTORIAL HepG2 Assay for human Retinoic Acid Receptor Alpha (RARE), DR5 submotif (AID 2282934). Conditions: HepG2 Attagene cis-factorial RARE DR5 reporter, mRNA; actives raise or lower the signal. The method in brief:
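HepG2 cells transiently transfected with multiplexed reporter units under cis (DR5 RARE) promoters, so endogenous transcription factor activity is measured. After 24 h compound exposure, reporter mRNA is quantified by RT-PCR with fluorescent labelling and capillary electrophoresis; bidirectional fitting versus DMSO.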

For assay [10], the target named is Transcription factor E2F1 (Homo sapiens) (UniProt Q01094). Kind of assay: ATG_E2F_CIS: Attagene CIS-FACTORIAL HepG2 Assay for human E2F Transcription Factor 1 (AID 2282935). Conditions: HepG2 Attagene cis-reporter, E2F reporter RNA transcripts; actives raise or lower the signal. An outline of the steps:
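First, HepG2 cells were transfected with reporter transcription units. Next, they were dosed for 24 h. Then RNA was isolated, converted to cDNA, PCR-amplified, FAM-labeled, HpaI-digested and analyzed by capillary electrophoresis.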

Activity calls are given as the source filed them. Rule for the calls: active = hit-call score of the fitted dose curve at least 0.9, where 1 is the maximum; inactive = score below 0.9.

Sequence of CCAAT/enhancer-binding protein beta (Homo sapiens) (P17676 whole entry, looked up): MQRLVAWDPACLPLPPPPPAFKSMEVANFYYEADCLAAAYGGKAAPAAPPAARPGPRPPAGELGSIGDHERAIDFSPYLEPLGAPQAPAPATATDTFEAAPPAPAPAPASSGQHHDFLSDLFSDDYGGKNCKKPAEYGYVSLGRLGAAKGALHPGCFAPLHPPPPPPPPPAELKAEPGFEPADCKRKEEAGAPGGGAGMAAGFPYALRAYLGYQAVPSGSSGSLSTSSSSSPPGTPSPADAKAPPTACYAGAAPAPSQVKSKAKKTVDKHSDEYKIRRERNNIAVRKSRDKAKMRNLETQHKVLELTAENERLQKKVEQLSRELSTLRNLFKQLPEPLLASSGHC
Sequence of Retinoic acid receptor alpha (Homo sapiens) (P10276 whole entry, looked up): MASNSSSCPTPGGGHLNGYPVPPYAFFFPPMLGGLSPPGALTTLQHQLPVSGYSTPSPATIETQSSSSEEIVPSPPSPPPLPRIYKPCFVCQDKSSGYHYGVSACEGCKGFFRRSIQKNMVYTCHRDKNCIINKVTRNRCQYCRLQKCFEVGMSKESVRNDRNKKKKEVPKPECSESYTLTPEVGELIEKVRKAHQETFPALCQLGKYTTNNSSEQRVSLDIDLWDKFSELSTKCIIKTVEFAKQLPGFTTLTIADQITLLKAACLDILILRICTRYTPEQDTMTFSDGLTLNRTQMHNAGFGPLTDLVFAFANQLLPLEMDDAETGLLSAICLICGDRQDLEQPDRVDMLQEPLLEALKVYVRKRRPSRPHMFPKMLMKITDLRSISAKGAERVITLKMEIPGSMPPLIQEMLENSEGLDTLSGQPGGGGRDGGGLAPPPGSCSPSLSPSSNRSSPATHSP
Sequence of Aryl hydrocarbon receptor (Homo sapiens) (P35869 whole entry, looked up): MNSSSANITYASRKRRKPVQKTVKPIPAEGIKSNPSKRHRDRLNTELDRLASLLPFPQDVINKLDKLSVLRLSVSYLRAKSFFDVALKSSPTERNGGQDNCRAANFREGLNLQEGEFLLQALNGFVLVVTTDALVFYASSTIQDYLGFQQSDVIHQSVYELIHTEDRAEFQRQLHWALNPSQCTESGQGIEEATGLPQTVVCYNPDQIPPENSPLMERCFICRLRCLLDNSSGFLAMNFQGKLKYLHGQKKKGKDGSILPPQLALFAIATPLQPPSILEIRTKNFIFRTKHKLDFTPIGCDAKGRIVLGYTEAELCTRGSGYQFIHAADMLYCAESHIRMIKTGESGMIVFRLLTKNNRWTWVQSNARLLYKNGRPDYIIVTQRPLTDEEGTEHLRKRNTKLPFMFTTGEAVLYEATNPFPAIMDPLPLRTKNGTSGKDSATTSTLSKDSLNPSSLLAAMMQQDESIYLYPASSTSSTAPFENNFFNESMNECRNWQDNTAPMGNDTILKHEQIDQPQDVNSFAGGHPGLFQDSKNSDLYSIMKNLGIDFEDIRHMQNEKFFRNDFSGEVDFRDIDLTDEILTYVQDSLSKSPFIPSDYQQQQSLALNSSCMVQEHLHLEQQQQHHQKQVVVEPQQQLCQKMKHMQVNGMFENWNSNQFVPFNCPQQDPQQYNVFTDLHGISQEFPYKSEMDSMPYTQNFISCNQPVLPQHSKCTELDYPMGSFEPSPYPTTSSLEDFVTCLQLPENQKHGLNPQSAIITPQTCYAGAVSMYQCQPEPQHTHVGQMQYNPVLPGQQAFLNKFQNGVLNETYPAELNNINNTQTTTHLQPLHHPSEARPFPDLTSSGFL
Sequence of Transcription factor E2F1 (Homo sapiens) (Q01094 whole entry, looked up): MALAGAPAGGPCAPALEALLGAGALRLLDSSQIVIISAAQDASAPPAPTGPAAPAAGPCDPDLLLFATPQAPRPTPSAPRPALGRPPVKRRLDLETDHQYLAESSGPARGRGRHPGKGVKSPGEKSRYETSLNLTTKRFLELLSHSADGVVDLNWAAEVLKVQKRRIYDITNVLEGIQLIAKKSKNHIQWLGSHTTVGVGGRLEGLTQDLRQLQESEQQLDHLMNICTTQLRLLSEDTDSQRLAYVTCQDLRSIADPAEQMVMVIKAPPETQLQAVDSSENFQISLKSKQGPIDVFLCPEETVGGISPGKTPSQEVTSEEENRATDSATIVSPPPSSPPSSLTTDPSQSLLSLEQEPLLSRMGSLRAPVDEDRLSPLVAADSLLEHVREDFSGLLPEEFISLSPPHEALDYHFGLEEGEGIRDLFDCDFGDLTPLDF

In general, AC50 refers to the concentration giving half of the maximal activity seen. As to `C=C1[C@H]2CC[C@@H]3[C@H]2C(C)(C)CCC[C@]13C`, the compound was classed as inactive in assay [1], in [2], in assay [4], in assay [5], in assay [6] and in assay [7]. The outcome in assay [8], in assay [9] and in assay [10] was inactive. In assay [3], the half-maximal activity concentration (AC50) is 100 µM (active).
With `CC(C)CCCCCOC(=O)CCS`, the outcome in assay [1], in assay [2], in assay [3], in assay [4], in [6] and in assay [7] was inactive. Moreover, the outcome in assay [8] and in assay [9] was inactive.
`COC(=O)c1ccc2cc(C(=O)OC)ccc2c1`: the compound was called inactive in assay [1], in assay [2], in assay [3], in [4], in assay [5] and in assay [6]. For the same compound, the compound was called inactive in assay [7], in assay [8], in assay [9] and in [10].
For `CCc1c(C(=O)O)c(=O)cnn1-c1ccc(Cl)cc1`, the outcome in assay [1], in assay [2], in [3], in assay [4], in assay [5] and in assay [6] was inactive. The outcome in assay [7], in [8], in [9] and in [10] was inactive.
As to `OCCc1ccncc1`, the compound was called inactive in [1], in assay [2], in assay [3], in assay [4], in assay [5] and in [6]. For the same compound, the outcome in [7], in [8], in assay [9] and in assay [10] was inactive.
Turning to `c1ccc(-c2ccccn2)nc1`, the call in [1], in [2], in [3], in [4], in assay [6] and in [7] was inactive. Further, the outcome in assay [8], in [9] and in [10] was inactive.
With `CC(C)(C)c1ccc(-c2ccc(C(C)(C)C)cc2)cc1`, the result in [1], in assay [2], in [4], in [5], in assay [6] and in assay [7] was inactive. Moreover, the result in assay [8], in assay [9] and in assay [10] was inactive. Also, the AC50 in assay [3] was 51.8 µM (active).
With `CC(C)(C)C(=O)CCc1ccc(Cl)cc1`, the compound was called inactive in assay [1], in assay [2], in assay [3], in [4], in assay [5] and in assay [6]. The compound was called inactive in [7], in assay [8], in assay [9] and in assay [10].
As for `CCc1ccc2c(c1)C(=O)c1ccccc1C2=O`, the outcome in assay [1], in assay [2], in assay [3], in assay [4], in assay [6] and in assay [7] was inactive. For the same compound, the compound was called inactive in [8], in assay [9] and in [10]. In addition, the AC50 in assay [5] is 5.39 µM (active).
As to `CC(=O)OC(C)C`, the call in assay [1], in [2], in assay [3], in assay [4], in assay [5] and in assay [6] was inactive. For the same compound, the call in assay [7], in [8], in [9] and in assay [10] was inactive.
For `CCCCOCCOC(=O)COc1nc(Cl)c(Cl)cc1Cl`, the compound was classed as inactive in [1], in [2], in [3], in assay [4], in [5] and in assay [6]. Besides, the call in assay [7], in assay [8], in assay [9] and in assay [10] was inactive.
Regarding `CCOC(F)(F)C(F)(F)C(F)(F)C(F)(F)F`, the result in assay [1], in assay [2], in [3], in assay [4], in [5] and in [6] was inactive. Moreover, the compound was called inactive in assay [7], in assay [8], in assay [9] and in [10].
Take `Cc1cc(C)c(C)cc1C`: the result in assay [1], in assay [2], in assay [3], in assay [4], in assay [5] and in [6] was inactive. Further, the call in assay [7], in assay [8], in [9] and in [10] was inactive.
In the case of `CC(=O)CC(N)=O`, the compound was called inactive in [1], in [2], in assay [3], in [4], in assay [5] and in assay [6]. The compound was classed as inactive in [7], in assay [8], in [9] and in assay [10].
With `O=C1CCCCCN1SSN1CCCCCC1=O`, in assay [1], the AC50 was 147 µM (active). Further, the result in assay [2], in assay [3], in assay [4], in assay [5], in [6] and in assay [7] was inactive. For the same compound, the compound was called inactive in assay [8], in [9] and in [10].
With `O=C1CCCC(=O)O1`, the call in assay [1], in assay [2], in [3], in assay [4], in assay [5] and in [6] was inactive. Besides, the call in assay [7], in assay [8], in assay [9] and in assay [10] was inactive.
For the compound `N[C@H]1C(O)O[C@H](CO)[C@H](O)[C@@H]1O` (stereo not given in full), the compound was called inactive in assay [1], in [2], in assay [3], in assay [4], in assay [5] and in [6]. For the same compound, the outcome in assay [7], in assay [8], in [9] and in assay [10] was inactive.
As to `OCCNCc1ccccc1`, the compound was classed as inactive in assay [1], in [2], in [3], in assay [4], in [5] and in assay [6]. The outcome in [7], in [8], in [9] and in [10] was inactive.
Consider `CCOC(=O)CC`, for which the compound was classed as inactive in assay [1], in assay [2], in assay [3], in assay [4], in assay [5] and in [6]. For the same compound, the compound was called inactive in [7], in [8], in assay [9] and in [10].
Turning to `O=C1CCCCCCCCCCCCCCCO1`, the result in [1], in [2], in [6], in [7], in assay [8] and in assay [9] was inactive. Also, in [10], the outcome was inactive. The AC50 in [3] is 72.9 µM (active); in [4] it was 63.2 µM (active); in assay [5], 61.9 µM (active).
In the case of `CCCCCCC1(C)CCC(=O)O1` (stereo not given), the outcome in [1], in [2], in assay [3], in assay [4], in assay [6] and in [7] was inactive. For the same compound, the outcome in assay [8] and in assay [9] was inactive.
As for `CC(C)c1ccc(C=O)cc1`, the call in assay [1], in [2], in assay [3], in assay [4], in [5] and in assay [6] was inactive. The outcome in [7], in [8], in assay [9] and in assay [10] was inactive.
In the case of `O=C(OCC1CCC2OC2C1)C1CCC2OC2C1` (stereo not given), the compound was called inactive in [1], in assay [2], in [3], in assay [4], in assay [5] and in assay [6]. The compound was classed as inactive in assay [7], in assay [8], in assay [9] and in assay [10].
With `CCOC(=O)NNc1nncc2ccccc12`, the result in assay [1], in assay [2], in assay [3], in assay [4], in assay [5] and in [6] was inactive. Moreover, the call in assay [7], in assay [8], in assay [9] and in assay [10] was inactive.
